Laboratory results as given in the supplement of paper PMC3334620.
In all, about 33,000 sequences were measured (“E-score (-0.5 to 0.5)”: median about -0.053, highest 2% from about 0.37 on). What follows is part of a selection rich in the highest values, with near analogues and random picks from the rest.

Biological target: Hap1 (UniProt P0CE41)
Experiment: PBM E-score (8-mer binding enrichment) (E-score (-0.5 to 0.5)); higher = stronger / more preferred TF binding
Conditions: protein concentration: 200 nM; construct: GST-DNA-binding domain
Procedure, shortened: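 Yeast transcription factors carrying a GST tag, as full-length proteins or DNA-binding domains, were produced by PURExpress in vitro transcription/translation. About 100-200 nM protein was applied to universal all-10-mer Agilent arrays, double-stranded by primer extension on fresh or once-stripped slides. Bound protein was detected with fluorescent anti-GST, and scans were normalised with masliner. The Universal PBM Analysis Suite gave each ungapped eight-base word, pooled with its reverse complement, an E-score, a modified Wilcoxon-Mann-Whitney statistic.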

UniProt P0CE41, sequence (P0CE41 whole entry): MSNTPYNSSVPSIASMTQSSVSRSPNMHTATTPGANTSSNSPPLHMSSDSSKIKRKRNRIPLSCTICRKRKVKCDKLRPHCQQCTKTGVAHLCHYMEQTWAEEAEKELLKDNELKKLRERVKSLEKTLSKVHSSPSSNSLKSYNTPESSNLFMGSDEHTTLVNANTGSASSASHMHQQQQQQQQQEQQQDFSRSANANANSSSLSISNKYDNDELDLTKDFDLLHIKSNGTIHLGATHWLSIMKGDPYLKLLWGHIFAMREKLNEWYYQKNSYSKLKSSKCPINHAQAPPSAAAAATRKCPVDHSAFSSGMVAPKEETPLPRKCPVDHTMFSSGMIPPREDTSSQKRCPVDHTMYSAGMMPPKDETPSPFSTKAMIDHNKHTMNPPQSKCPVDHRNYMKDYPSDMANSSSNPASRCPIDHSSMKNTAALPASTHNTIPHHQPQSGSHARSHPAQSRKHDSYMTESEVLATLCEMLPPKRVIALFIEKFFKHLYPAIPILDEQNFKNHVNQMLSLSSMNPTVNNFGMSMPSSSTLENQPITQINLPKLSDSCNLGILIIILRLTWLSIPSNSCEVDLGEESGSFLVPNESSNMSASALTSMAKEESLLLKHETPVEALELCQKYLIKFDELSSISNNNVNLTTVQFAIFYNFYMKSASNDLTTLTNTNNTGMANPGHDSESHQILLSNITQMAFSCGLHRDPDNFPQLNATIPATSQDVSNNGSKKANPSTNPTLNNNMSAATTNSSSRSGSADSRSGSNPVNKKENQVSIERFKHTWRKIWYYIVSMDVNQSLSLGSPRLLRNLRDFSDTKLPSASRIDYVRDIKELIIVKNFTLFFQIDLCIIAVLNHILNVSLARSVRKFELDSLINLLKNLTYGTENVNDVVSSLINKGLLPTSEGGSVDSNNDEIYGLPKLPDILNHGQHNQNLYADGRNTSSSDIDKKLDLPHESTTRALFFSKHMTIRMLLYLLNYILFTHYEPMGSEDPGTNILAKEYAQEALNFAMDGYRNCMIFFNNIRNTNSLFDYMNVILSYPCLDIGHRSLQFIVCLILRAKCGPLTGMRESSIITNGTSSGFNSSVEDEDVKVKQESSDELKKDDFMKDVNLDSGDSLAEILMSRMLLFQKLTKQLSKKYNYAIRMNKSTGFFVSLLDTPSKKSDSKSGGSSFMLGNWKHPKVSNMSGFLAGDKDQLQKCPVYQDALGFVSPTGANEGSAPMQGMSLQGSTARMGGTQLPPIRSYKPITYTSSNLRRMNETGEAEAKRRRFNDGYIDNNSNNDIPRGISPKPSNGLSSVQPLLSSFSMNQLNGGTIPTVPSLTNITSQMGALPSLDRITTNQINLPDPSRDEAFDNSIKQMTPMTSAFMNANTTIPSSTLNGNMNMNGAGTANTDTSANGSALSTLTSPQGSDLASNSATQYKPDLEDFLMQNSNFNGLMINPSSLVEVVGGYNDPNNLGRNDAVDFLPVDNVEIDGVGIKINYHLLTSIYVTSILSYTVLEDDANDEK

Row | Sequence | PBM E-score
1 | CAGGGGAG | -0.137
2 | ATTGTCCG | 0.396
3 | TGGTTAAA | -0.0634
4 | CAAATCCG | 0.344
5 | AACTGCTT | -0.134
6 | TCCCCGCA | 0.303
7 | CATCGGAC | 0.401
8 | AACGCCGA | 0.447
9 | CGGTTGAG | 0.18
10 | ATGCGTAA | -0.0748
11 | GACAGGGC | -0.0413
12 | CAAGCTCC | 0.00322
13 | AGGAGTTC | -0.143
14 | ACGGTATA | 0.0727
15 | AGGAAAGA | -0.275
16 | ATTCCGTG | 0.294
17 | AGCCGAGA | 0.267
18 | CTATAGGC | -0.0955
19 | CGGATACC | 0.218
20 | GCTTTTAC | 0.14
21 | CAGCGCGC | 0.057
22 | GCGCCGAA | 0.359
23 | ACTATCGA | -0.0147
24 | AGACCGAG | 0.373
25 | ACCGCAGT | 0.106

Row | Sequence | PBM E-score
26 | ACTCCGGA | 0.461
27 | ACGCTCGC | -0.123
28 | CTACTAAC | -0.214
29 | ACCGAACA | 0.265
30 | TGCTAGAA | -0.118
31 | CTAGCAGA | -0.242
32 | AGACCGGA | 0.334
33 | ATCCCAAC | -0.239
34 | GGGAATAA | 0.396
35 | CATTAACC | 0.0537
36 | CGTCCAAA | 0.0813
37 | ACTCCGGC | 0.389
38 | CCCCCGGG | 0.324
39 | AGTTTCTA | -0.167
40 | AATACGCG | 0.0739
41 | AGAGCAGA | -0.17
42 | ATTGCCGC | 0.0752
43 | GGAAAACA | 0.139
44 | GTGGCGGA | 0.136
45 | CTCTCGGC | 0.318
46 | GCCCACTA | -0.137
47 | CGGACTTA | 0.488
48 | ACGATCCG | 0.302
49 | GGCGGTAA | 0.373
50 | AGTTGCGC | 0.0784

Row | Sequence | PBM E-score
51 | ATTTCCTG | -0.0599
52 | CCTCCTCG | -0.147
53 | GGCCGAAA | 0.405
54 | ATGTACGA | 0.105
55 | AATTCGGG | 0.287
56 | AATGTCCA | -0.104
57 | GTTCGATA | 0.0968
58 | ACTAGACA | -0.0952
59 | CGCCGTCC | 0.0969
60 | CCGGAATA | 0.357
61 | AAAATTAT | 0.122
62 | CGAGCGGC | 0.238
63 | CCTCGGCC | 0.346
64 | AGTAGCGG | 0.216
65 | CGGATCTC | 0.279
66 | AAAGAATT | -0.0164
67 | CGATCGGA | 0.354
68 | CTTTCTTA | -0.125
69 | TCCGAAGA | 0.419
70 | CTCGGAAC | 0.31
71 | CCACTCCC | 0.119
72 | CGGTGAGA | 0.12
73 | CTGACTTC | -0.0182
74 | CCGATGCA | 0.242
75 | CCGAAGTC | 0.318

Row | Sequence | PBM E-score
76 | AACGCGCG | 0.13
77 | GAGTCCGA | 0.35
78 | AGACACTC | -0.185
79 | CACCGGAA | 0.398
80 | GCCAAGTA | -0.218
81 | AGCGCACC | 0.149
82 | AGAGGGGA | -0.0354
83 | ACGATATC | 0.0796
84 | CATCCCGG | 0.312
85 | CACCCCGA | 0.229
86 | AACCTGTG | -0.315
87 | CGTGAAAC | -0.0905
88 | TCCGGCAA | 0.326
89 | ACGGAGAG | 0.284
90 | TAGCACTA | -0.326
91 | CCCGAAAA | 0.426
92 | AGTGAGCA | -0.28
93 | CCAGCGTC | 0.0197
94 | ACGCTCGA | -0.125
95 | GCCCCGTA | 0.0466
96 | CGACCGAG | 0.371
97 | GGGCCGAA | 0.311
98 | ATTCGGGG | 0.393
99 | CACGGACG | 0.331
100 | TCCTGCCA | -0.12

Row | Sequence | PBM E-score
101 | CCCTAGCC | -0.138
102 | AGGTCCTG | -0.0186
103 | CCCGGAGA | 0.428
104 | ACGGACAC | 0.278
105 | AAGTCTGA | -0.412
106 | CCCAATTC | -0.135
107 | CCTCCGCG | 0.198
108 | CCCGGTAA | 0.387
109 | AATACCAT | -0.0062
110 | AGGCATTA | -0.08
111 | TTCCGAAA | 0.363
112 | GACCAACA | 0.0331
113 | ACCGGCGG | 0.418
114 | GATGCGAA | -0.0227
115 | CGGATTTA | 0.489
116 | GTACCGTA | 0.0486
117 | CGCCGGCC | 0.396
118 | ACGGATAT | 0.43
119 | CGTTCGGA | 0.412
120 | ATCTCCGC | 0.455
121 | AATCCGCG | 0.244
122 | CCCCGGCC | 0.348
123 | GACCGGGC | 0.331
124 | GGGAGTAA | 0.147
125 | ATTGCTCG | 0.137

Row | Sequence | PBM E-score
126 | ATCGTCCA | -0.0714
127 | AATCCCGG | 0.397
128 | GATCCGGC | 0.375
129 | TAGCATAA | -0.0142
130 | CGGTGTTC | 0.235
131 | CTCACACC | -0.15
132 | CGTCGGAC | 0.338
133 | GCGATACA | 0.0344
134 | ATCCGGTG | 0.411
135 | GGAGTTAA | 0.429
136 | CTATCGGC | 0.385
137 | AGGTCCGG | 0.396
138 | AATACTTG | -0.112
139 | AGCCCTAC | -0.129
140 | ATCCGAAA | 0.389
141 | GCGATTCC | 0.211
142 | CTAGAGAA | -0.207
143 | GGTCCAAC | 0.13
144 | GGGACGAA | 0.0323
145 | CCCCGACC | 0.238
146 | CAAATTGA | -0.173
147 | CCCGTCCG | 0.314
148 | CCGAATAC | 0.365
149 | ATGTTTCA | -0.21
150 | CCGGGTTA | 0.37

Row | Sequence | PBM E-score
151 | ATACCCCG | 0.346
152 | CCTGAGTC | -0.0525
153 | AGCAACTA | -0.0755
154 | TCCGAACA | 0.381
155 | CACAGCTG | -0.194
156 | CCCGCAAC | 0.277
157 | GTAACGGA | 0.401
158 | TAGCCGAA | 0.314
159 | CTCGGAAA | 0.346
160 | GCCTTAAC | -0.0709
161 | ACGGGCCC | 0.214
162 | ACGGACCA | 0.344
163 | ATGGAGTC | -0.104
164 | GTCGGATA | 0.339
165 | CCGGAGGA | 0.432
166 | ACGAACCA | -0.038
167 | GCCCCGGC | 0.25
168 | TCCTCCGA | 0.308
169 | AGCTACTG | -0.00261
170 | CGGACGGA | 0.397
171 | AAGTTTAT | 0.145
172 | GGGCGGAC | 0.279
